One experiment concerns DIO1 (gene 1733). The experiment can be described thus: CCTE_GLTED_hDIO1: CCTE's human Deiodinase 1 (DIO1) Inhibition Assay, Great Lakes Toxicology and Ecology Division (GLTED) Lab (AID 2283987; active means hit-call score of the fitted dose curve at least 0.9, where 1 is the maximum;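 further: isolated human DIO1 enzyme in a cell-free setup rather than cells; enzyme activity read as free iodide liberated from substrate via Sandell-Kolthoff colorimetry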). The gist of the method:
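Cell-free human DIO1 enzyme was incubated with test chemical for 3 h, and iodide released from substrate was measured by Sandell-Kolthoff absorbance. Loss of signal versus DMSO baseline indicated inhibition; plates were run in triplicate.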

The nature of experiment [1]: CCTE_Harrill_HTTr_Viability_MCF7: CCTE's 6-hour Cell Viability Assessment for the High-Throughput Transcriptomics (HTTr) Platform, in MCF-7 cells cultured in DMEM + 10% fetal bovine serum, Harrill Lab (AID 2284010). The gist of the method: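 MCF-7 cells in DMEM + 10% FBS, 384-well, exposed 6 h to an eight-point dilution series. Membrane integrity scored by high-content imaging of propidium iodide exclusion; bidirectional fit versus DMSO.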

The nature of experiment [2]: CCTE_Harrill_HTTr_Apoptosis_MCF7: CCTE's 6-hour Apoptosis Assessment for the High-Throughput Transcriptomics (HTTr) Platform, in MCF-7 cells cultured in DMEM + 10% fetal bovine serum, Harrill Lab (AID 2284011). In a few lines: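 MCF-7 cells in DMEM + 10% fetal bovine serum were exposed to chemicals for 6 hours over an eight-point dilution series. Caspase-3/7 activation was imaged by high content imaging with CellEvent Caspase 3/7 Green; bidirectional fitting used DMSO as baseline.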

Experiment [3] deals with Nucleoli Translocation, AR (gene 367) (UniProt P10275). Briefly: UPITT_HCI_U2OS_AR_TIF2_Nucleoli_Antagonist: University of Pittsburgh U2OS Androgen Receptor-Transcriptional Intermediary Factor 2 (AR-TIF2) Antagonism High Content Imaging Assay for Nucleoli Translocation (AID 2283997; active means hit-call score of the fitted dose curve at least 0.9, where 1 is the maximum). In a few lines: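 U2OS cells expressing RFP-tagged human AR and GFP-tagged TIF2 were imaged by high-content fluorescence microscopy for red AR signal in the nucleolar region. Compounds were screened at 20 uM final (0.2% DMSO), with activity fitted relative to DHT as baseline.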
Nucleoli Translocation, AR (gene 367), sequence (P10275 whole entry, looked up, the tested form may be a part): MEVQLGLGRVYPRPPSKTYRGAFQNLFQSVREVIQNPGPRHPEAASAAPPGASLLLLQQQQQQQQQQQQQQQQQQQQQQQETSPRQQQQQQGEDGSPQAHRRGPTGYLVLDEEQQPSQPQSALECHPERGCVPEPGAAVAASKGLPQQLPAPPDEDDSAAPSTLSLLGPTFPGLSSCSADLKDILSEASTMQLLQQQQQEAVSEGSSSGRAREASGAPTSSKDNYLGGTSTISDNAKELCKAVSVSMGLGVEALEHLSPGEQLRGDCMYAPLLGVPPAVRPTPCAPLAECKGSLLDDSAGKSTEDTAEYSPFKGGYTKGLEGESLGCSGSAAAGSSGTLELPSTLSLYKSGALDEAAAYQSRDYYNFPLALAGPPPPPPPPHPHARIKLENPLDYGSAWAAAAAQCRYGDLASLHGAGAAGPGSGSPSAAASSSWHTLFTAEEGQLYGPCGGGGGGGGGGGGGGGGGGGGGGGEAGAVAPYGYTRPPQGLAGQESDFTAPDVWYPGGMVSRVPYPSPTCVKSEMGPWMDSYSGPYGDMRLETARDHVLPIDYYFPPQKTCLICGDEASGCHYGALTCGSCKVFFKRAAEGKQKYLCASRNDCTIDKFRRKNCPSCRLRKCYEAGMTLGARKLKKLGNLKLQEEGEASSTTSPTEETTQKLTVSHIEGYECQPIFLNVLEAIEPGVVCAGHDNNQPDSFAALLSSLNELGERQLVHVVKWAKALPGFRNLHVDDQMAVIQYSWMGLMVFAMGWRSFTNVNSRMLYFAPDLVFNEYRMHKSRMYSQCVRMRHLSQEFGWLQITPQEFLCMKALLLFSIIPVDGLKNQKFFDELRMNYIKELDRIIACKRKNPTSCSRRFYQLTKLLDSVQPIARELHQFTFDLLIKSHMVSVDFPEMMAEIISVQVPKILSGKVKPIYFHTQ

The target in experiment [4] is Ratio of Nucleoli Translocation and Cytoplasm, AR (gene 367) (UniProt P10275). Briefly: UPITT_HCI_U2OS_AR_TIF2_Nucleoli_Cytoplasm_Ratio_Agonist: University of Pittsburgh U2OS Androgen Receptor-Transcriptional Intermediary Factor 2 (AR-TIF2) Agonism High Content Imaging Assay for Ratio of Nucleoli Translocation and Cytoplasm (AID 2284000; active means hit-call score of the fitted dose curve at least 0.9, where 1 is the maximum;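 further: hits raise the red nucleolar to cytoplasm ratio above vehicle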). The gist of the method:
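U2OS cells expressing RFP-tagged human AR and GFP-tagged TIF2 were imaged by high-content fluorescence microscopy. The endpoint is the ratio of nucleolar to cytoplasmic red fluorescence, fitted for gain of signal relative to DMSO. Concentration-response spanned 0.195 to 50 uM final (0.5% DMSO).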

The nature of experiment [5]: CCTE_Shafer_MEA_acute_spike_number: CCTE's Neural Acute Assay for Total Number of Spikes, Shafer Lab (AID 2284008).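 On AC50: curve fitted for decrease in spike count so AC50 reflects inhibitors.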 The procedure:
CCTE_Shafer_MEA_acute assay is conducted using Axion Biosystems 48 well microelectrode array (MEA) plates and Maestro recording system. Each well of the MEA plate contains a grid of 16 microelectrodes embedded in the culture surface. Electrically active cells, such as neurons, can be cultured over the electrodes, and electrical activity in these cells can be recorded extracellularly. The spontaneous firing of neurons is captured from each electrode on a microsecond timescale providing both temporally and spatially precise data. […] The CCTE_Shafer_MEA_acute assay uses primary cultures of rat cortical neurons. […] Data from the assay component CCTE_Shafer_MEA_acute_spike_number was analyzed into 1 assay endpoint. This assay endpoint, CCTE_Shafer_MEA_acute_spike_number, was analyzed in the negative analysis fitting direction relative to DMSO as the negative control and baseline of activity. […]
Spontaneous activity in the cortical cultures was recorded using an Axion Biosystems Maestro 768 channel amplifier and Axion Integrated Studios (AxIS) v1.8 (or later) software. […] Any electrodes with rms noise levels greater than 5 uV were grounded (e.g., no data were recorded). […] Baseline activity (40 min) was recorded before the addition of each compound. An additional 40 min of spontaneous activity was recorded in the presence of each compound. […]

Experiment [6] can be described thus: CCTE_Shafer_MEA_acute_firing_rate_mean: CCTE's Neural Acute Assay for Mean Firing Rate, Shafer Lab (AID 2284009).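 Further: analyzed for loss of signal so actives lower firing rate relative to DMSO.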 In a few lines:
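Read-out: well-mean spike rate (spikes/recording length/electrodes), % change from 40 min pre-dose baseline to 40 min with compound. Rat cortical cultures, DIV 13 or 15, 37 C; 0.03-40 uM; DMSO as negative control.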

For experiment [7], the target named is Nucleoli Translocation, AR (gene 367) (UniProt P10275). The experiment can be described thus: UPITT_HCI_U2OS_AR_TIF2_Nucleoli_Agonist: University of Pittsburgh U2OS Androgen Receptor-Transcriptional Intermediary Factor 2 (AR-TIF2) Agonism High Content Imaging Assay for Nucleoli Translocation (AID 2283998; active means hit-call score of the fitted dose curve at least 0.9, where 1 is the maximum). In a few lines: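 Cells express human AR fused to red fluorescent protein and TIF2 fused to GFP. Red fluorescence in the nucleolar region was quantified by high-content imaging and fitted as gain-of-signal against a DMSO baseline. Compounds were tested at 0.195 to 50 uM final (0.5% DMSO).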

The target of experiment [8] is Ratio of Nucleoli Translocation and Cytoplasm, AR (gene 367) (UniProt P10275). Briefly: UPITT_HCI_U2OS_AR_TIF2_Nucleoli_Cytoplasm_Ratio_Antagonist: University of Pittsburgh U2OS Androgen Receptor-Transcriptional Intermediary Factor 2 (AR-TIF2) Antagonism High Content Imaging Assay for Ratio of Nucleoli Translocation and Cytoplasm (AID 2283999; active means hit-call score of the fitted dose curve at least 0.9, where 1 is the maximum;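 further: antagonists lower the DHT-driven ratio of nucleolar to cytoplasmic red signal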). From the text: UPITT_AR_TIF2_PPIB is a cell-based, high-content imaging assay that uses U2OS, a human osteosarcoma cell line, expressing a human androgen receptor fused to red fluorescent protein and the coactivator TIF2 fused to green fluorescent protein. UPITT_HCI_U2OS_AR_TIF2_Nucleoli_Cytoplasm_Ratio_Antagonist is one of four assay components measured from the UPITT_AR_TIF2_PPIB assay. It is designed to make measurements of the ratio of red fluorescence localized in the nucleolar region of the cell nucleus to red fluorescence localized in the cytoplasm as detected with high-content fluorescent imaging.Data from the assay component UPITT_HCI_U2OS_AR_TIF2_Nucleoli_Cytoplasm_Ratio_Antagonist was analyzed into 1 assay endpoint. This assay endpoint, UPITT_HCI_U2OS_AR_TIF2_Nucleoli_Cytoplasm_Ratio_Antagonist, was analyzed in the positive analysis fitting direction relative to DHT as the baseline of activity. Using a type of binding reporter, measures of receptor for loss-of-signal activity can be used to understand the binding at the pathway-level as it relates to the gene AR.
Ratio of Nucleoli Translocation and Cytoplasm, AR (gene 367), sequence (P10275 whole entry, looked up, the tested form may be a part): as above
Daughter plates containing 2 uL of 10 mM compounds in DMSO were prepared and replicated from the 384-well Library of Pharmacologically Active Compounds (LOPAC) master plates using the Bravo outfitted with a 384-well transfer head. Aluminum adhesive plate seals were applied with an Abgene Seal-IT 100 (Rochester, NY) plate sealer, and the plates were stored at -20 C in a Matrical MatriMinistore (Spokane, WA) automated compound storage and retrieval system. For screening, LOPAC daughter plates were withdrawn from -20C storage, thawed to ambient temperature, centrifuged 1-2 min at 50 g, and the plate seals were removed before the transfer of 98 uL of serum-free tissue culture medium (SFM) into wells using the BioTek Microflo liquid handler (BioTek, Winooski, VT) to generate a 200 uM intermediate stock concentration of library compounds (2.0% DMSO). […]

Experiment [9] is described as follows: TOX21_TR_RXR_BLA_Agonist_Followup_viability: Viability Assessment in the Tox21 Thyroid Hormone Receptor beta Retinoid X Receptor alpha (RXRa) Agonism Beta-lactamase (BLA) Follow-Up Assay (AID 2283970; active means hit-call score of the fitted dose curve at least 0.9, where 1 is the maximum). In a few lines:
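RXRa-UAS-bla HEK293T cells, 2,500/well in phenol red-free DMEM with 2% charcoal-stripped FBS, dosed for 16 h at 37C. Viability measured by CellTiter-Glo ATP luminescence; fitted bidirectionally against DMSO baseline, loss of signal indicating cytotoxicity.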

Results filed as inconclusive are left out. Calls of active or inactive are those of the source. How the source made its calls, unless noted: active means hit-call score of the fitted dose curve at least 0.9, where 1 is the maximum; inactive means score below 0.9.

Regarding `CCN(Cc1cccc(S(=O)(=O)O)c1)c1ccc(C(=C2C=CC(=[N+](CC)Cc3cccc(S(=O)(=O)O)c3)C=C2)c2ccc(O)cc2S(=O)(=O)[O-])cc1`, in the experiment with DIO1 (gene 1733), the AC50 was 65 µM (active). Moreover, the result in experiment [1] and in experiment [2] was inactive.

Regarding `CCCCCCC(C)OC(=O)CCCCC(=O)OC(C)CCCCCC` (centres undefined), the outcome in [3] and in [4] was inactive.

For the compound `CCCCCCCOC(=O)c1ccccc1C(=O)OCCCCCCC`, the outcome in experiment [1] and in experiment [2] was inactive.

With `C=CC(=O)OCC(F)(F)C(F)(F)C(F)(F)C(F)(F)COC(=O)C=C`, in the experiment on DIO1 (gene 1733), the AC50 was 5.82 µM (active).

For `O=C(O)C(F)(F)C(F)(F)C(F)(F)C(F)(F)C(F)(F)C(F)(F)C(F)(F)C(F)(F)Cl`, in the experiment on DIO1 (gene 1733), the call was inactive.

As for `CC/C=C\CCOC(C)=O`, the result in [1] and in [2] was inactive.

In the case of `C#C[C@]1(O)CC[C@H]2[C@@H]3CCc4cc(OC)ccc4[C@H]3CC[C@@]21C`, the outcome in experiment [1] and in experiment [2] was inactive.

Regarding `CCCCC(CC)COP(=O)(O)OCC(CC)CCCC` (centres undefined), the AC50 was 6.52 nM (active) in experiment [5] and 6.51 nM (active) in experiment [6].

`OC[C@@H](O)[C@@H](O)[C@H](O)[C@@H](O)CO`: the outcome in experiment [1] and in experiment [2] was inactive.

With `[Co]`, the outcome in [3], in [7] and in [4] was inactive.

Take `O=C(O)C(F)(F)C(F)(F)C(F)(F)C(F)(F)C(F)(F)C(F)(F)C(F)(F)C(F)(F)C(F)(F)C(F)(F)C(F)(F)C(F)(F)C(F)(F)F`: the AC50 with DIO1 (gene 1733) was 23.7 µM (active).

`CN(C)Cc1ccccc1O`: the compound was called inactive in experiment [3], in experiment [7], in experiment [8] and in [4].

Consider `Nc1ccc(S(=O)(=O)Nc2nccs2)cc1`, for which the compound was classed as inactive in [9], in experiment [1] and in experiment [2].

Turning to `O=C(O)C(F)(F)C(F)(F)C(F)(F)C(F)(F)C(F)(F)C(F)(F)C(F)(F)C(F)(F)C(F)(F)C(F)(F)C(F)(F)C(F)(F)F`, the concentration at half-maximal activity (AC50) with DIO1 (gene 1733) is 39 µM (active).

Turning to `CCCCCC=O`, the outcome in experiment [1] and in [2] was inactive.

Consider `CC(Cc1ccc(O)c(O)c1)C(C)Cc1ccc(O)c(O)c1` (centres undefined), for which the AC50 in the experiment with DIO1 (gene 1733) was 6.62 µM (active). Moreover, the outcome in experiment [1] and in experiment [2] was inactive.

`O=C(O)C(F)(F)C(F)(F)C(F)(F)C(F)(F)C(F)(F)C(F)(F)C(F)(F)C(F)(F)C(F)(F)C(F)F`: the half-maximal activity concentration (AC50) in the experiment with DIO1 (gene 1733) is 88.7 µM (active).

As to `C1COCCN1`, the result in experiment [1] and in experiment [2] was inactive.

Take `O=C(O)C=C(C(F)(F)F)C(F)(F)F`: the AC50 with DIO1 (gene 1733) is 20.2 µM (active).

Regarding `CCCCCCOC(=O)c1ccccc1O`, the compound was called inactive in experiment [3], in experiment [7], in experiment [8], in [4], in experiment [5] and in experiment [6].

As to `CC(CCl)OP(=O)(OC(C)CCl)OC(C)CCl` (centres undefined), the result in experiment [1] and in experiment [2] was inactive.

With `CNC(=S)NC`, the call in experiment [3], in [8], in experiment [1] and in [2] was inactive.

On to `O=C(Cl)C(F)(F)C(F)(F)C(F)(F)C(F)(F)C(F)(F)C(F)(F)C(F)(F)C(F)(F)F`, for which the half-maximal activity concentration (AC50) in the experiment on DIO1 (gene 1733) is 165 µM (active).

For the compound `O=S(=O)(O)c1ccc2ccccc2c1`, the compound was classed as inactive in [9], in experiment [1] and in experiment [2].
